# Measurements from the supplement of paper PMC9262897, “Low-cost anti-mycobacterial drug discovery using engineered E. coli” (Nature Communications, 2022).
# Counter-ions that a name gives are not always drawn. ± gives the standard deviation of the averaged measurements.
# Experiments:
# Assay in all cases: growth (OD600 after 10 h); higher = more growth (less inhibition)
# [1] = system: E. coli TESEC Alr+ wild-type control; settings: compound 0.1 mM; raw OD600 reference: median of DMSO wells 0.241, cell-free background 0.041
# Method: (§1)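 TESEC Mtb Alr E. coli, or the Alr+ wild-type control, in 384-well plates with Prestwick library compounds at 0.1 mM and 1% DMSO, across arabinose induction levels of 1E3 to 1E7 nM. Growth is read as OD600 after 10 h at 37 °C in triplicate biological replicates.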
# E. coli TESEC Mtb Alr [2] = settings: compound 0.1 mM
# Method: as §1
# E. coli TESEC Mtb Asd = settings: compound 0.1 mM
# Method: (§2)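 TESEC E. coli strains in which the native enzyme is deleted and replaced by arabinose-inducible Mtb Asd, DapB, CysH or TrpD, each grown in its selective medium. Strains were screened against the Prestwick library at 0.1 mM and 1% DMSO in 384-well format at low and high arabinose induction. Growth is read as OD600 after 10 h in triplicate.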
# E. coli TESEC Mtb DapB = settings: compound 0.1 mM
# Method: as §2
# [3] = system: E. coli TESEC Alr+ wild-type control; settings: compound 0.1 mM; raw OD600 reference: median of DMSO wells 0.49, cell-free background 0.052
# Method: (§3)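 TESEC Mtb Alr E. coli (ΔaraC ΔtolC ΔentC Δalr ΔdadX, arabinose-inducible Mtb Alr) or the Alr+ wild-type control strain, grown in defined M9-fructose medium without D-alanine in 96-well plates with Prestwick library compounds at 0.1 mM and 1% DMSO. Low Alr induction is 0.1 µM arabinose and high induction is 10 mM arabinose.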
# E. coli TESEC Mtb Alr [4] = settings: compound 0.1 mM; remark: listed apart in the source
# Method: as §3
# [5] = arabinose 1000 nM, raw OD600 reference: median of DMSO wells 0.294, cell-free background 0.041
# [6] = arabinose 10000 nM, raw OD600 reference: median of DMSO wells 0.264, cell-free background 0.041
# [7] = arabinose 100000 nM, raw OD600 reference: median of DMSO wells 0.201, cell-free background 0.041
# [8] = arabinose 1000000 nM, raw OD600 reference: median of DMSO wells 0.193, cell-free background 0.041
# [9] = arabinose 10000000 nM, raw OD600 reference: median of DMSO wells 0.146, cell-free background 0.041
# [10] = arabinose induction (level): High, raw OD600 reference: median of DMSO wells 0.331, cell-free background 0.041
# [11] = arabinose induction (level): Low, raw OD600 reference: median of DMSO wells 0.417, cell-free background 0.041
# [12] = arabinose induction (level): High, raw OD600 reference: median of DMSO wells […], cell-free background 0.041
# [13] = arabinose induction (level): Low, raw OD600 reference: median of DMSO wells 0.227, cell-free background 0.041
# [14] = arabinose 100 nM, raw OD600 reference: median of DMSO wells 0.413, cell-free background 0.052
# [15] = arabinose 10000000 nM, raw OD600 reference: median of DMSO wells […], cell-free background 0.052
SMILES,growth [1],growth (E. coli TESEC Mtb Alr [2]; [5]),growth (E. coli TESEC Mtb Alr [2]; [6]),growth (E. coli TESEC Mtb Alr [2]; [7]),growth (E. coli TESEC Mtb Alr [2]; [8]),growth (E. coli TESEC Mtb Alr [2]; [9]),growth (E. coli TESEC Mtb Asd; [10]),growth (E. coli TESEC Mtb Asd; [11]),growth (E. coli TESEC Mtb DapB; [12]),growth (E. coli TESEC Mtb DapB; [13]),growth [3],growth (E. coli TESEC Mtb Alr [4]; [14]),growth (E. coli TESEC Mtb Alr [4]; [15])
CCCN1C[C@H](CSC)C[C@@H]2c3cccc4[nH]cc(c34)C[C@H]21 [Pergolide mesylate],0.2 ± 0.0044,0.254 ± 0.014,0.252 ± 0.0036,0.185 ± 0.0061,0.161 ± 0.0045,0.156 ± 0.0071,0.314 ± 0.05,0.425 ± 0.015,0.2 ± 0.027,0.234 ± 0.049,0.529 ± 0.017,0.426 ± 0.018,0.345 ± 0.019
C[C@]12CCC(=O)C(O)=C1CC[C@@H]1[C@@H]2CC[C@]2(C)C(=O)CC[C@@H]12 [Formestane],0.115 ± 0.0066,0.182 ± 0.011,0.228 ± 0.014,0.1 ± 0.0018,0.0848 ± 0.0012,0.1103 ± 0.00057,0.13 ± 0.017,0.25 ± 0.052,0.156 ± 0.01,0.159 ± 0.0083,–,0.373 ± 0.025,0.133 ± 0.017
O=c1c2ccccc2[se]n1-c1ccccc1 [Ebselen],0.067 ± 0.0015,0.295 ± 0.02,0.261 ± 0.0064,0.236 ± 0.027,0.224 ± 0.017,0.164 ± 0.0046,0.0698 ± 0.0046,0.061 ± 0.008,0.22 ± 0.027,0.249 ± 0.014,–,0.355 ± 0.009,0.346 ± 0.0078
C[C@]12CCC(=O)C=C1C=C[C@@H]1[C@@H]2CC[C@@]2(C)[C@H]1CC[C@@]2(O)CCC(=O)O [Canrenoic acid potassium salt],0.227 ± 0.01,0.275 ± 0.025,0.237 ± 0.019,0.16 ± 0.0057,0.163 ± 0.0033,0.15 ± 0.0017,0.214 ± 0.052,0.341 ± 0.03,0.196 ± 0.012,0.211 ± 0.031,0.502 ± 0.031,0.407 ± 0.0047,0.264 ± 0.011
CC(C)C[C@H]1C(=O)N2CCC[C@H]2[C@]2(O)O[C@](NC(=O)[C@@H]3C=C4c5cccc6[nH]c(Br)c(c56)C[C@H]4N(C)C3)(C(C)C)C(=O)N12 [Bromocryptine mesylate],0.108 ± 0.0027,0.112 ± 0.058,0.108 ± 0.0015,0.187 ± 0.12,0.0887 ± 0.025,0.191 ± 0.013,0.208 ± 0.056,0.117 ± 0.047,0.236 ± 0.07,0.229 ± 0.018,–,0.401 ± 0.0088,0.323 ± 0.067
CCCC(C)(COC(N)=O)COC(=O)NC(C)C (centres undefined) [Carisoprodol],0.237 ± 0.008,0.287 ± 0.011,0.283 ± 0.0077,0.211 ± 0.014,0.198 ± 0.0098,0.142 ± 0.0024,0.268 ± 0.02,0.322 ± 0.083,0.155 ± 0.0092,0.191 ± 0.015,–,0.403 ± 0.01,0.341 ± 0.015
CC(=O)O[C@H]1CC[C@@]2(C)C(=CC[C@@H]3[C@@H]2CC[C@]2(C)C(=O)CC[C@@H]32)C1 [Dehydroisoandosterone 3-acetate],0.198 ± 0.065,0.239 ± 0.019,0.253 ± 0.01,0.144 ± 0.0063,0.106 ± 0.015,0.134 ± 0.0039,0.315 ± 0.044,0.391 ± 0.0042,0.181 ± 0.005,0.225 ± 0.017,–,0.376 ± 0.012,0.0699 ± 0.0044
CN1[C@@H]2CC[C@H]1C[C@@H](OC(=O)C(CO)c1ccccc1)C2 (some centres undefined) [Atropine sulfate monohydrate],0.234 ± 0.0026,0.299 ± 0.0088,0.25 ± 0.0043,0.253 ± 0.012,0.182 ± 0.0059,0.149 ± 0.011,0.339 ± 0.053,0.421 ± 0.081,0.199 ± 0.015,0.247 ± 0.019,0.418 ± 0.017,0.41 ± 0.019,0.357 ± 0.014
CCCCCC[C@H]1C(=O)O[C@H](C)[C@H](NC(=O)c2cccc(NC=O)c2O)C(=O)O[C@@H](C)[C@@H]1OC(=O)CC(C)C [Antimycin A],0.191 ± 0.0077,0.203 ± 0.018,0.234 ± 0.0026,0.249 ± 0.022,0.125 ± 0.0067,0.159 ± 0.0018,0.24 ± 0.017,0.316 ± 0.12,0.15 ± 0.018,0.278 ± 0.058,–,0.363 ± 0.0093,0.319 ± 0.02
C[C@]12CC[C@@H]3c4ccc(OC(=O)N(CCCl)CCCl)cc4CC[C@H]3[C@@H]1CC[C@@H]2O [Estramustine],0.248 ± 0.0012,0.306 ± 0.011,0.284 ± 0.01,0.212 ± 0.011,0.147 ± 0.009,0.1686 ± 0.00066,0.207 ± 0.025,0.189 ± 0.049,0.173 ± 0.0048,0.187 ± 0.015,0.399 ± 0.008,0.396 ± 0.014,0.31 ± 0.0085
CC(=O)OC1CN2CCC1CC2 (centres undefined) [Aceclidine Hydrochloride],0.257 ± 0.0078,0.314 ± 0.0082,0.2646 ± 0.0025,0.232 ± 0.041,0.174 ± 0.0042,0.166 ± 0.0076,0.22 ± 0.0099,0.306 ± 0.013,0.204 ± 0.02,0.232 ± 0.023,0.459 ± 0.015,0.41 ± 0.007,0.359 ± 0.031
"CC(=O)OCC1=C(C(=O)O)N2C(=O)[C@@H](N)[C@H]2SC1 [Cephalosporanic acid, 7-amino]",0.254 ± 0.0055,0.295 ± 0.011,0.269 ± 0.008,0.22 ± 0.023,0.205 ± 0.011,0.151 ± 0.0034,0.273 ± 0.018,0.402 ± 0.086,0.187 ± 0.014,0.215 ± 0.0044,–,0.408 ± 0.013,0.356 ± 0.011
O=C1CC[C@@]2(O)[C@H]3Cc4ccc(O)c5c4[C@@]2(CCN3CC2CC2)[C@H]1O5 [Naltrexone hydrochloride dihydrate],0.242 ± 0.0065,0.279 ± 0.022,0.2685 ± 0.0019,0.173 ± 0.023,0.175 ± 0.0025,0.139 ± 0.0097,0.224 ± 0.013,0.443 ± 0.05,0.193 ± 0.0052,0.219 ± 0.048,–,0.4315 ± 0.0022,0.335 ± 0.0091
COc1ccc(CCN)cc1OC [Homoveratrylamine],0.2134 ± 0.001,0.287 ± 0.0094,0.281 ± 0.011,0.182 ± 0.019,0.219 ± 0.0076,0.131 ± 0.002,0.225 ± 0.018,0.353 ± 0.087,0.188 ± 0.012,0.217 ± 0.054,–,0.409 ± 0.0095,0.316 ± 0.0066
CC(C)(C)NCC(O)c1cc(Cl)c(N)c(Cl)c1 (centres undefined) [Clenbuterol hydrochloride],0.226 ± 0.0046,0.292 ± 0.0084,0.246 ± 0.005,0.252 ± 0.011,0.215 ± 0.005,0.157 ± 0.0026,0.35 ± 0.0059,0.231 ± 0.031,0.185 ± 0.011,0.191 ± 0.0053,0.605 ± 0.12,0.398 ± 0.011,0.355 ± 0.024
CNC(=O)Oc1ccc2c(c1)[C@]1(C)CCN(C)[C@@H]1N2C [Eserine hemisulfate salt],0.229 ± 0.0049,0.289 ± 0.0076,0.251 ± 0.003,0.203 ± 0.025,0.184 ± 0.0065,0.139 ± 0.008,0.328 ± 0.037,0.408 ± 0.048,0.187 ± 0.015,0.206 ± 0.0057,0.423 ± 0.028,0.409 ± 0.017,0.366 ± 0.01
